Laboratory results taken from PubChem BioAssay (Tox21).
Inconclusive results are not listed. A number with no mark means an inactive call. Calls of active or inactive are those of the source. Unless noted, calls come from the whole dose curve; as a rule, active = well fitted cell-killing curve with a large enough effect in the repeat runs; inconclusive = weak or mixed curves, or effect the other way; inactive = flat fitted curve, though single readings scatter.
% is set by controls: 0 for no effect and ±100 for the full control effect.

Molecular target: Estrogen receptor beta (Homo sapiens) (UniProt Q92731)
Sequence (Q92731 whole entry, looked up): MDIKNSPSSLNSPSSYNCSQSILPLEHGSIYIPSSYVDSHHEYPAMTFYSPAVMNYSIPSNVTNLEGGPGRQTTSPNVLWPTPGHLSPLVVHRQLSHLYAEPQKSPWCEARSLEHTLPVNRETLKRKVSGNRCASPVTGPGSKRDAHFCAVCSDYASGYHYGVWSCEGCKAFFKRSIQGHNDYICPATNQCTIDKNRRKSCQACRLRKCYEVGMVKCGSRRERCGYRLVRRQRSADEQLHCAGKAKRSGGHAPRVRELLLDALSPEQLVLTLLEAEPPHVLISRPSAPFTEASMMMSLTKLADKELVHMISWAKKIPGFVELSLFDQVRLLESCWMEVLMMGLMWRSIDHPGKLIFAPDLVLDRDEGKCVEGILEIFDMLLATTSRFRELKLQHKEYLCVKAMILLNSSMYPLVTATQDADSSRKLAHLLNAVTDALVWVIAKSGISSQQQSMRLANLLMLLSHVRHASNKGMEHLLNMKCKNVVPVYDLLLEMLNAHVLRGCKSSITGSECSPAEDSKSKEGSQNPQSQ
Assay: qHTS assay to identify small molecule agonists of the estrogen receptor beta (ER-beta) signaling pathway (AID 1259377; active = well fitted activation curve with a large enough effect in the signal ratio in the repeat runs, not every such curve was filed as active; the % refers to the signal ratio)
Conditions: ER-beta-UAS-bla HEK293T, beta-lactamase FRET ratio, 16 h; series mostly up to 92.4 µM; activation: at the top concentration
Procedure, shortened: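 Measured by fluorescence intensity from a B/G FRET beta-lactamase substrate (2 h, room temperature) in ER-beta-UAS-bla HEK293T cells treated with DMSO-dissolved compounds for 16 hr at 37C and 5% CO2.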
For `CCCCCCCc1ccc(O)cc1`, the “activation” value was -0.606%.
With `CCC1(CC)C(=O)N=C(O)NC1=O` the “activation” value was -0.132%.

Molecular target: Estrogen receptor beta (Homo sapiens) (UniProt Q92731)
Assay: qHTS assay to identify small molecule antagonists of the estrogen receptor beta (ER-beta) signaling pathway (AID 1259378; active = well fitted inhibition curve with a large enough effect in the signal ratio in the repeat runs, not every such curve was filed as active; the % refers to the signal ratio; note: potency is the fitted concentration of half-maximal effect)
Conditions: ER-beta-UAS-bla HEK293T, beta-lactamase FRET ratio, 16 h; series mostly up to 92.4 µM; activity, negative = inhibition: at the top concentration
Procedure, shortened: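 Antagonist mode: compounds added to beta-lactamase reporter HEK293T ER-beta-UAS cells stimulated with E2 (1nM final), 16 hr at 37C. LiveBLAzer B/G FRET substrate, 2 hours room temperature, fluorescence read-out.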
For `CCOP(=S)(OCC)Oc1cc(C)nc(N(CC)CC)n1`, the “activity, negative = inhibition” value was -17.9%.
With `Cc1cc2c3c(c1)C(c1ccccc1)=N[C@@H](NC(=O)c1ccncc1)C(=O)N3CC2` the “activity, negative = inhibition” value was -19.1%.
For `CCOP(=S)(OCC)SC(CCl)N1C(=O)c2ccccc2C1=O` (stereo not drawn), the Potency was 30.6 µM (active).
With `CCCCCCCc1ccc(O)cc1` the Potency was 54.5 µM (active).
In the case of `CCC1(CC)C(=O)N=C(O)NC1=O`, the “activity, negative = inhibition” value is reported as 1.6%.

Tested on: not listed separately
Assay: qHTS assay to identify small molecule agonists of the androgen receptor (AR) signaling pathway in the presence of an antagonist - cell viability counter screen (AID 1259379); note: nearly all actives have a fitted effect of over 25% in size; note: potency is the fitted concentration of half-maximal effect;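 for activity change, negative = cytotoxicity: MDA-kb2 human breast cancer cells carrying an MMTV luciferase reporter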
Conditions: MDA-kb2 viability, CellTiter-Fluor, 16 h; series mostly up to 92.4 µM; activity change, negative = cytotoxicity: at the top concentration
Procedure, shortened: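 In MDA-kb2 cells (human breast carcinoma, MMTV-luciferase), compounds at 15 concentrations plus 3.0uM nilutamide; 16 hr, 37C, 0% CO2; CellTiter-Fluor fluorescence read for viability.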
In the case of `CC1=C2C[C@H]3[C@@H](CC=C4C[C@@H](O)CC[C@@]43C)[C@@H]2CC[C@]12O[C@@H]1C[C@H](C)CN[C@H]1[C@H]2C`, the Potency is reported as 26.6 µM (active).
With `CCCCC(CC)COC(=O)c1ccccc1C(=O)OCC(CC)CCCC` (stereo not drawn) the “activity change, negative = cytotoxicity” value was 1.85%.
In the case of `c1csc(-c2ccc(-c3cccs3)s2)c1`, the “activity change, negative = cytotoxicity” value is reported as -0.425%.
For `CC[N+]1(CC)CCC(OC(=O)C(O)(c2ccccc2)c2ccccc2)C1` (stereo not drawn), the “activity change, negative = cytotoxicity” value was -0.923% [at 42.5 µM].
For `CNC(C)(C)Cc1ccccc1`, the “activity change, negative = cytotoxicity” value was -0.533% [at 42.5 µM].
In the case of `CCCCON=O`, the “activity change, negative = cytotoxicity” value is reported as 3.09%.
With `CNC(=O)O/N=C(\C)C(C)S(C)(=O)=O` (stereo not drawn) the “activity change, negative = cytotoxicity” value was 0.548% [at 872 µM].
For `C[C@]12Cc3cn[nH]c3C[C@@H]1CC[C@@H]1[C@@H]2CC[C@@]2(C)[C@H]1CC[C@]2(C)O`, the “activity change, negative = cytotoxicity” value was -2.01% [at 42.5 µM].
In the case of `CCOP(=O)(Sc1ccccc1)Sc1ccccc1`, the “activity change, negative = cytotoxicity” value is reported as -2.54%.
In the case of `CCOP(=S)(OCC)Oc1cc(C)nc(N(CC)CC)n1`, the “activity change, negative = cytotoxicity” value is reported as -0.877%.
With `Clc1ccc(C(c2ccc(Cl)cc2)C(Cl)Cl)cc1` the “activity change, negative = cytotoxicity” value was -0.298%.
With `CCCN` the “activity change, negative = cytotoxicity” value was 3.66%.
With `CC(Cc1ccc2c(c1)OCO2)NO` (stereo not drawn) the “activity change, negative = cytotoxicity” value was 5.64%.
In the case of `CN=C=O`, the “activity change, negative = cytotoxicity” value is reported as 1.53%.
In the case of `Cc1cc2c3c(c1)C(c1ccccc1)=N[C@@H](NC(=O)c1ccncc1)C(=O)N3CC2`, the “activity change, negative = cytotoxicity” value is reported as 1.56%.
With `CN(C)CCc1c[nH]c2ccccc12` the “activity change, negative = cytotoxicity” value was 0.761%.
With `ClC1(Cl)C2(Cl)C3(Cl)C4(Cl)C(Cl)(Cl)C5(Cl)C3(Cl)C1(Cl)C5(Cl)C24Cl` (stereo not drawn) the “activity change, negative = cytotoxicity” value was 0.567%.
With `CN1C(=O)[C@@H](NC(=O)c2cc3ccccc3[nH]2)N=C(c2ccccc2)c2ccccc21` the “activity change, negative = cytotoxicity” value was -1.9% [at 42.5 µM].
For `COP(=S)(OC)Oc1nc(Cl)c(Cl)cc1Cl`, the “activity change, negative = cytotoxicity” value was 2.26%.
For `O=P(Cl)(Cl)Cl`, the “activity change, negative = cytotoxicity” value was 2.81%.
With `O=c1[nH]c(Cl)c(Cl)cc1Cl` the “activity change, negative = cytotoxicity” value was 1.65%.
For `CCOP(=S)(OCC)SC(CCl)N1C(=O)c2ccccc2C1=O` (stereo not drawn), the “activity change, negative = cytotoxicity” value was 0.728%.
With `CCN(CC)C(=S)S` the “activity change, negative = cytotoxicity” value was -1.03%.
Compound `Clc1c(Cl)c(Cl)c(Cl)c(Cl)c1Cl` has an activity change, negative = cytotoxicity of 1.03% [at 8.39 µM].
With `CCCCCCCc1ccc(O)cc1` the “activity change, negative = cytotoxicity” value was -4.64%.
With `Cc1c([N+](=O)[O-])c(C)c([N+](=O)[O-])c(C(C)(C)C)c1[N+](=O)[O-]` the “activity change, negative = cytotoxicity” value was -7.61%.
With `O=S(=O)(NS(=O)(=O)C(F)(F)F)C(F)(F)F` the Potency was 19.3 µM (active).
For `CCC1(CC)C(=O)N=C(O)NC1=O`, the “activity change, negative = cytotoxicity” value was -2.88%.
With `CCO/N=C(\CC)C1=C(O)CC(c2c(C)cc(C)cc2C)CC1=O` (stereo not drawn) the “activity change, negative = cytotoxicity” value was -0.775%.
In the case of `ClC1=C(Cl)[C@]2(Cl)[C@@H]3[C@H]4C[C@H]([C@@H]5O[C@H]45)[C@@H]3[C@@]1(Cl)C2(Cl)Cl`, the “activity change, negative = cytotoxicity” value is reported as 2.35%.
For `CSC(C)(C)/C=N/O`, the “activity change, negative = cytotoxicity” value was -0.966%.
